Rows were chosen to be rich in hits. Some 12% of all compounds tested hit in one or more screens of this group.
L major viab: Leishmania major promastigote growth inhibition, primary screen; Leishmania major promastigotes, resazurin fluorescence viability; actives 9% (n = 200,000); inhibition, % at 10 µM; in the data active = inhibition above about 50%;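 also: promastigotes grown with compound for 44 hours at 28 °C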
WT yeast gro inh: growth inhibition of WT strain, primary screen, mitochondrial fusion inhibitor project, WT and mutant strains, chemical genetic | actives 2.1% (n = 190,000) | inhibition, % at 10 µM | mitochondrial fusion phenotypic screen; in the data active = inhibition above about 58%; tested in S. cerevisiae
Arbovirus inh: antivirals against arbovirus infection, primary screen, cell-based, full library, 10K replicate subset; arbovirus infection cell-based antiviral screen; inhibition, % at 10 µM; actives 0.37% (n = 200,000); in the data active = inhibition above about 30%
CHOP inhibitor: inhibitors of CHOP promoter induction, primary screen, cell-based, unfolded protein response, luciferase reporter. CHO-K1 CHOP-promoter luciferase, tunicamycin-induced, 15-18 h. inhibition, % at 10 µM. actives 3.8% (n = 220,000);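 active = compounds that reduced the stress-induced luciferase reporter signal by more than about 70% of percent inhibition, limit read from the data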;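 also: 0% = tunicamycin plus vehicle and 100% = wells without tunicamycin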
Active calls of the source: *; / = no result given.

SMILES	L major viab	WT yeast gro inh	Arbovirus inh	CHOP inhibitor
Cc1cccc(NC(=O)c2nc[nH]c2C(=O)NCC(=O)OC(C)(C)C)c1	/	/	/	58
O=C(O)CNS(=O)(=O)c1cccc(Cl)c1	/	/	/	6
O=C(NCC(c1cccnc1)N1CCN(c2ccc(F)cc2)CC1)c1ccccc1 (centres undefined)	89*	10	-3	-6
O=C(Nc1ccccn1)C(F)(F)C(F)(F)C(F)(F)C(F)(F)C(=O)Nc1ccccn1	70*	-7	4	16
COc1ccccc1-n1cc(CN2CCN(C3CCCCC3)C(CCO)C2)cn1 (centres undefined)	7	-14	2	-3
O=c1c2ccccc2sn1-c1nccs1	11	37	2	94*
O=C(COc1ccc([N+](=O)[O-])cc1)Nc1ccc(CN2CCOCC2)cc1	63*	5	4	10
CC(C)C1N(C(=O)CN2CCCCC2)CCN1S(=O)(=O)c1ccccc1 (centres undefined)	5	17	1	-5
CCCc1nnc(NC(=O)c2cn(CC)c3cc(N4CCN(C)CC4)c(F)cc3c2=O)s1	/	/	/	-13
Cc1ccsc1C(=O)C1CCCN(Cc2cc(F)ccc2-n2cccn2)C1 (centres undefined)	30	14	4	1
COCc1cc(Sc2ccc(Cl)cc2Cl)nc(-c2ccccc2)n1	0	11	18	41
Cc1cc(Cl)ccc1OCC(=O)NCCCCc1ccccc1	-8	63*	18	-16
COC(=O)CNc1nc(Cl)nc(Nc2ccc(Cl)cc2)n1	0	-4	4	74*
C/C(=N\NC(=S)NCc1ccccc1)c1ccc(C(C)(C)C)cc1	13	63*	-5	40
CCOc1ccc2[nH]c(=O)c(CN(Cc3cccs3)C(CC)c3nnnn3C(C)(C)CC)cc2c1 (centres undefined)	75*	-6	9	65
COc1ccc(-c2nc(SC)n(C(=O)c3ccco3)n2)cc1	-3	1	0	72*
CC(OC(=O)c1cc(=O)[nH]c2ccccc12)c1ccccc1 (centres undefined)	4	-7	0	23
COc1ccc(/C=N/Nc2nc(-c3cccnc3)nc3ccccc23)cc1OC	/	/	/	-11
O=C(Nc1cccc2cccnc12)c1ccc(Br)o1	5	5	3	77*
COCCNC(=O)CCn1c(=O)oc2ccccc21	70*	50	10	3
CC(=O)C(Cc1ccccc1)NC(=O)CN1CCN(Cc2ccccc2)CC1 (centres undefined)	65*	11	1	8
COCCNC(=O)C(=O)NNC(=O)c1ccccc1OC	-3	-2	-4	1
Cc1cc(N2CCCC2)nc2ccc(NC(=S)NC(C)C)cc12	99*	21	-16	-9
COc1ccc(C(c2c(C)[nH]n(C(N)=S)c2=O)C(C#N)C#N)cc1 (centres undefined)	94*	1	-7	-59
CC(C)C(OC(=O)c1cccs1)C(=O)NCc1ccco1 (centres undefined)	2	-18	2	35
SMILES	L major viab	WT yeast gro inh	Arbovirus inh	CHOP inhibitor
O=C(NCCO[N+](=O)[O-])c1cccnc1	/	8	16	-2
CC1CCN(C(=S)c2ccc(N(C)C)cc2)CC1	0	37	-2	-3
CCN1CCN(CCCNC(=O)c2csc3c2CCCCC3)CC1	99*	11	-5	35
O=C(CSc1nc(SCC(=O)NCc2ccccc2)n(-c2ccccc2)n1)NCc1ccccc1	94*	-5	8	38
COc1ccc(-c2[nH]n(-c3ccc([N+](=O)[O-])cc3)c(=O)c2C=NCCN2CCNCC2)cc1	34	13	-23	39
Cc1nc(NCCCO)c(C#N)c2c1COC(C)(C)C2	-2	-8	8	-1
COc1ccccc1N1CCN(C2CCN(C(=O)COc3cccc(C)c3)CC2)CC1	56*	4	12	17
COc1ccc(Cn2c(-c3ccc(Br)cc3)c[n+]3ccccc23)cc1	99*	63*	9	-10
COC(=O)c1cc(OC)c(OC)cc1NC(=O)CSc1ccccc1	1	-7	7	8
Cc1ccc(OCC(O)CN2CCN(CC(O)COC(C)C)CC2)c(C(C)(C)C)c1 (centres undefined)	77*	22	-19	34
O=C(Nc1nc(-c2ccccc2)cs1)C1CCCCN1S(=O)(=O)c1ccccc1 (centres undefined)	93*	19	3	31
Cc1cc(N2CCOCC2)ccc1/C=C\[N+](=O)[O-]	70*	1	-36	62
CCc1nn(CC(=O)NCCCN(CC)Cc2ccccc2)c(=O)c2cc3sccc3n12	55*	0	-7	39
Cc1nn2c(N3CCCC3)cc(C(C)C)nc2c1-c1ccccc1	87*	23	8	-19
CCC(C)SCC(=O)Nc1ccc(S(=O)(=O)N2CCOCC2)cc1OC (centres undefined)	/	/	/	10
C=CCn1c(O)c(C=Nc2ccc(CN3CCCCC3)cc2)c(=O)[nH]c1=S	/	/	/	21
COc1ccc(-c2nn3c(-c4ccc(F)cc4)nnc3s2)cc1	10	9	-10	83*
O=C(COC(=O)Cn1cnc2ccccc2c1=O)Nc1ccccc1Sc1ccc(Cl)cc1	69*	19	4	69
CC(=O)Nc1nc(COc2ccc3ccccc3c2)cs1	-2	-4	26	26
COc1cc(C)c(S(=O)(=O)NC2CC(C)(C)NC(C)(C)C2)cc1C	4	-3	-4	-9
Cc1ccc(Cn2nc(C)c(NC(=O)CCCn3nc([N+](=O)[O-])c(Cl)c3C)c2C)cc1	8	15	-6	28
C/C(=N\N1CCN(C)CC1)c1ccc(Cl)c(Cl)c1	81*	-4	-11	11
CC(C)CC(NC(=O)c1ccc(Cl)cc1)C(=O)O (centres undefined)	84*	0	4	30
CS(=O)(=O)c1ccc2nc(NC(=O)c3ccc(NS(=O)(=O)c4ccc(F)c(F)c4)cc3)sc2c1	/	/	/	7
COc1cccc(NC(=S)N2CCC(N(C)CC3CCCO3)CC2)c1 (centres undefined)	94*	0	4	34
Cc1ccc2c(C)nc(N/C(N)=N/S(=O)(=O)c3ccc([N+](=O)[O-])cc3)nc2c1	88*	9	-13	37
FC(F)Oc1ccc(NC(=S)NCc2cccnc2)cc1	7	-6	7	1
O=C(C1CCC(CNc2nc(=S)[nH]c3ccccc23)CC1)N1CCN(c2ccc(F)cc2)CC1 (centres undefined)	4	0	16	25
Cc1ccccc1N/C(SCc1cccc(Br)c1)=C(/C#N)C(N)=O	22	-19	0	58
CCCCN(CCCC)S(=O)(=O)c1ccc(NC(=O)c2cccs2)cc1	94*	-3	-2	69
